Sampled rows, rich in hits. Any-hit rate of the full collection: about 2.1%.
ABCB6 inh 2 – inhibitors of human ABC transporter ABCB6; Q9NP58; K562-ABCB6 porphyrin accumulation, flow cytometry, 1 h; hits give low values; fluorescence ratio to DMSO, % at 10 µM; 360,000 compounds, 0.19% hits; AID 602162;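 active means fluorescence ratio to DMSO below 75%, the collection mean minus 3 SD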;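 further: signal is porphyrin accumulated inside mitochondria; 100% equals median channel fluorescence of DMSO control wells; lower ratio means ABCB6 inhibition with less porphyrin fluorescence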
Target sequence (Q9NP58 whole entry, looked up): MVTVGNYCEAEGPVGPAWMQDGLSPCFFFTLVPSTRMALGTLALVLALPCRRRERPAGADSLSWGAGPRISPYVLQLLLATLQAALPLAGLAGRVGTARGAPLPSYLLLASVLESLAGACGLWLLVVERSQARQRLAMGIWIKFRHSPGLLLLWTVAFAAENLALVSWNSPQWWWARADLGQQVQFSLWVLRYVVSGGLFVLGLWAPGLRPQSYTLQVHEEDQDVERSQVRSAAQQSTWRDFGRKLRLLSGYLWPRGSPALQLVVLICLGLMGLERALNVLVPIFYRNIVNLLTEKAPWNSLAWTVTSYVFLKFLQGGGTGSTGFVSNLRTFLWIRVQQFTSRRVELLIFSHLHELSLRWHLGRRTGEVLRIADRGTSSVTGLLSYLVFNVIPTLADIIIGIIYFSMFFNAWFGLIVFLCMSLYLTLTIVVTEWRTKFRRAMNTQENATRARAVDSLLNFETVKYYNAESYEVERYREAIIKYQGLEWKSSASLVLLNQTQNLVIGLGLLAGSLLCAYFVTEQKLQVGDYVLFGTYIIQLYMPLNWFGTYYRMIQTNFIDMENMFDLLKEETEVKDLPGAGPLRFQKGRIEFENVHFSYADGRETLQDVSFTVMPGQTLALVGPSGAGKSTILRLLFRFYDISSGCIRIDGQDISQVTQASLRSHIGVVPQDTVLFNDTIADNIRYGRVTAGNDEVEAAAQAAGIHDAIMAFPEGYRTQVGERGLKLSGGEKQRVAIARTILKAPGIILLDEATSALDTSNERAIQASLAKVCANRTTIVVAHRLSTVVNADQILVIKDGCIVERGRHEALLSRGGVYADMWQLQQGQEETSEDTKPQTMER
MsrA inh – inhibits bovine methionine sulfoxide reductase A | 360,000 compounds, 0.75% hits | purified bovine MsrA, absorbance read-out | inhibition, % at 15.5 µM; in the data active means inhibition above about 4.5%;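 further: 0% = vehicle wells with enzyme and 100% = reference inhibitor wells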
bovine MsrA act – activators of bovine methionine sulfoxide reductase A; purified bovine MsrA, absorbance read-out; activation, % at 10.6 µM; 360,000 compounds, 0.3% hits; AID 602163; in the data active means activation above about 7.5%;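 further: 0% = vehicle and 100% = reference activator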
SMARCA2 act – activators of SMARCA2 function; MG213 cells, MMTV-luciferase reporter, dexamethasone, overnight; activation, % at 9.1 µM; 370,000 compounds, 1% hits; in the data active means activation above about 7.8%;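 further: 0% = vehicle wells and 100% = reference activator wells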
SMARCA2 act conf – confirmation of SMARCA2 (BRM) function activators; activation, % at 9.1 µM; 3,500 compounds, 30% hits; shares compounds with SMARCA2 act; MG213 cells, MMTV-luciferase with dexamethasone, luminescence, overnight; MG213 cells expressing E1A, Rb sequestered; DMSO wells 0%, reference activator 100%;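 active means activation above its plate's cutoff, the mean activation of tested wells plus 3 SD, cut at about 7.9% in these data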
GAL4-VP16 Luc – GAL4-VP16 reporter activation counter-screen; shares compounds with SMARCA2 act; HEK293 GAL4-VP16 pG5luc reporter, luciferase luminescence; scaled: DMSO wells 0%, SAHA wells 100%; activation, % at 9.1 µM; 3,500 compounds, 41% hits;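 active means activation above the solvent-only control well mean plus 3 SD, averaged across control plates, cut at about 5.2% in these data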
Numbers without * were called inactive; . = no result given.

SMILES | ABCB6 inh 2 | MsrA inh | bovine MsrA act | SMARCA2 act | SMARCA2 act conf | GAL4-VP16 Luc
Cc1ccc(N(C(=O)c2csnn2)C(C(=O)NC2CCCCC2)c2cccnc2)cc1 (stereo not drawn) | 92 | 0 | 0 | 9.6* | -2 | 4
Cc1nnc(SCc2nc3ccccc3s2)n1-c1ccccc1 | 115 | 1 | -1 | 7 | . | .
CC(=O)c1cc(-c2ccccc2-c2ccccc2)c(=O)n2c1CCC2 | . | . | . | -2 | . | .
CCCC(C)NC(=O)CC1Oc2ccccc2NC1=O (stereo not drawn) | . | . | . | -6 | . | .
Cc1csc(-c2coc3cc(O)cc(C)c3c2=O)n1 | 102 | 0 | -8 | 9.0* | 15* | 7.5*
COCCN(C(=O)c1ccccc1OC1CCN(S(C)(=O)=O)CC1)C(C)C | 98 | 0 | -4 | 8.1* | 0 | 1
CC(=O)Nc1ccc(-c2cc(N)n(-c3ccccc3)n2)cc1 | 96 | 2 | -6 | 2 | . | .
CCN(CCC(=O)Nc1cc([N+](=O)[O-])ccc1OC)Cc1ccccc1 | 102 | 1 | -2 | 9.7* | -2 | 0
C(=C\c1nc(N2CCCC2)c2ccccc2n1)/c1ccccc1 | 98 | 0 | 0 | 9.0* | 15* | 2
CC(=O)Nc1c(-c2ccc(F)cc2)nc2ccccn12 | 96 | 1 | -8 | 0 | . | .
Cc1ccccc1NC(=S)c1ccc2ccccc2n1 | 101 | -1 | -6 | 8.2* | 16* | 7.6*
COc1ccc(/C=N\NC(=O)c2ccc(=O)[nH]n2)cc1O | 102 | 3 | -9 | 12* | -1 | 0
CC1CCN(c2ccc3nnc(CCC(=O)N4CCN(c5ccccc5F)CC4)n3n2)CC1 | 96 | 0 | -4 | -1 | . | .
O=C1OC(/C(=C\Nc2ccc(F)cc2F)[N+](=O)[O-])c2ccccc21 (stereo not drawn) | 99 | 0 | -7 | 13* | 3 | 2
COc1cc(/C=C(\C#N)C(=O)Nc2ccccc2)ccc1OCCN1CCOCC1 | 103 | 1 | -2 | 8.5* | 5 | 6.0*
COc1ccc(N2CC(C(=O)Nc3cc(C)on3)CC2=O)cc1 (stereo not drawn) | 92 | 0 | -2 | 8.0* | 0 | 0
C[C@@H]1ON(C)[C@H]2C[C@H]3c4cc(-c5cc6ccccc6o5)ccc4CCN3C[C@@H]12 | . | 0 | . | 6 | . | .
CCCCCCN[C@H]1CCC2C3CC=C4C[C@@H](O)CC[C@]4(C)C3CC[C@@]21C (stereo partly drawn) | 103 | 0 | 1 | 11* | 9.7* | 1
CCOC(=O)COc1ccc2c(=O)c(-c3ccccc3)coc2c1 | 95 | 0 | 1 | -3 | . | .
COc1ccc(S(=O)(=O)N2CCOCC2)cc1NC(=O)CCCSc1ccccc1 | 105 | 0 | 0 | 9.3* | -2 | 2
CCc1ccc(NC(=O)c2n[nH]c(=O)c3ccccc23)cc1 | 98 | 0 | -1 | 8.6* | 7 | 6.3*
CC(=O)Oc1ccc(C2=Cc3ccc(OC(C)=O)cc3OC2C)cc1 (stereo not drawn) | 99 | 1 | -2 | 8.2* | 8.0* | 6.5*
O=C(c1ccc(Cl)c([N+](=O)[O-])c1)N(Cc1cccc(Cl)c1)C1CCS(=O)(=O)C1 (stereo not drawn) | 98 | 0 | 2 | 10* | -4 | 1
Nn1c(SCc2ccc([N+](=O)[O-])cc2)nnc1-c1cc(-c2ccccc2)n[nH]1 | . | . | . | -2 | . | .
COCCNc1nc(NCc2ccc(C(C)C)cc2)c2sccc2n1 | 96 | -1 | -2 | -3 | . | .
SMILES | ABCB6 inh 2 | MsrA inh | bovine MsrA act | SMARCA2 act | SMARCA2 act conf | GAL4-VP16 Luc
Cc1oncc1C(=O)Nc1ccc2ccccc2c1 | 96 | 0 | -3 | 9.1* | 9.3* | 5
CCCCNS(=O)(=O)/C=C/c1cc2c(cc1CNC(=O)OC(C)(C)C)OCO2 | . | . | . | -3 | . | .
Cc1cc(C)c2[nH]c(C(=O)Nc3ccc4c(c3)OCO4)cc2c1 | 98 | 0 | -2 | 8.0* | 0 | 3
COc1ccc(C2C(C(=O)Nc3ccc(F)cc3)CCC(=O)N2c2ccc(OC)cc2)cc1 (stereo not drawn) | . | . | . | -2 | . | .
CS(=O)(=O)N[C@@H]1C[C@@H]2O[C@H](CO)CC[C@@H]2O[C@@H]1CCc1ccc(-c2ccccc2F)cc1 | . | . | . | -4 | . | .
CCC(NC(=O)c1ccc2c(c1)c(C)c(C)n2Cc1ccc(Cl)cc1)c1ccccc1 (stereo not drawn) | . | . | . | 0 | . | .
O=C(NC(=S)Nc1cccc(O)c1)C1CCCCC1 | 78 | 0 | -11 | 8.2* | 3 | 6.2*
CN1CCc2c(c3ccccc3n2Cc2ccccc2)C1 | 90 | -1 | 6 | -2 | -2 | 2
CC(Nc1nc2ncn(Cc3ccccc3)c2c(=O)[nH]1)C(=O)O (stereo not drawn) | . | 1 | -1 | 0 | . | .

Screens deposited in PubChem BioAssay by several laboratories.
